Assay results as given in publication PMC7862700, “An all-to-all approach to the identification of sequence-specific readers for epigenetic DNA modifications on cytosine”.

Assays:
Test in all cases: DAPPL (digital affinity profiling via proximity ligation, sequencing); 10 mM Tris-HCl pH 7.5, 50 mM NaCl, 1 mM DTT, 4% glycerol, room temperature, 30 min; GST-TFs on glutathione beads, 16-mer random dsDNA library, 0.1% formaldehyde crosslink after washing; high values mean tight binding
Conditions in all cases: protein: recombinant; tags: N-terminal GST; dsDNA, one strand shown
FLI1 = target: T1, FLI1 (Homo sapiens, UniProt Q01543 1-452)
T1 sequence: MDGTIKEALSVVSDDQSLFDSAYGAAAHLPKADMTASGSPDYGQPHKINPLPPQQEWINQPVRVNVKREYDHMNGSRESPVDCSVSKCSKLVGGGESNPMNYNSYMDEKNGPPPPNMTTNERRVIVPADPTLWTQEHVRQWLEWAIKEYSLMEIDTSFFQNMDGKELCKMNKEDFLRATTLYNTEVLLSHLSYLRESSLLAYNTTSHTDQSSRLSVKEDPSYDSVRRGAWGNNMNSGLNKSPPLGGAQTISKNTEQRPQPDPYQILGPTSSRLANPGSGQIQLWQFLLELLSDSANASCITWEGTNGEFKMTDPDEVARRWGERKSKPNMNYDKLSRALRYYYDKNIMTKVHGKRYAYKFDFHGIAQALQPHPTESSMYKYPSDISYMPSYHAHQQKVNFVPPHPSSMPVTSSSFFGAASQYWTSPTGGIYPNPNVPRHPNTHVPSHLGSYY
Outline: (§1)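 Binding signal is each hexamer's read frequency for a factor divided by its frequency in the tag-only sample. The factors were GST-fused human transcription factors from yeast, captured on glutathione beads, DNA-barcoded and pooled with that sample. Pools were incubated with 200 nmole of a random double-stranded 16-mer DNA library in Tris/NaCl/DTT/glycerol buffer at room temperature for 30 min, then washed, crosslinked with 0.1% formaldehyde, proximity-ligated with BsaI/T4 ligase (1 h, 37 °C), PCR-amplified and sequenced on an Illumina NextSeq500.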

ELK1 = target: T2, ELK1 (Homo sapiens, UniProt P19419 1-428)
T2 sequence: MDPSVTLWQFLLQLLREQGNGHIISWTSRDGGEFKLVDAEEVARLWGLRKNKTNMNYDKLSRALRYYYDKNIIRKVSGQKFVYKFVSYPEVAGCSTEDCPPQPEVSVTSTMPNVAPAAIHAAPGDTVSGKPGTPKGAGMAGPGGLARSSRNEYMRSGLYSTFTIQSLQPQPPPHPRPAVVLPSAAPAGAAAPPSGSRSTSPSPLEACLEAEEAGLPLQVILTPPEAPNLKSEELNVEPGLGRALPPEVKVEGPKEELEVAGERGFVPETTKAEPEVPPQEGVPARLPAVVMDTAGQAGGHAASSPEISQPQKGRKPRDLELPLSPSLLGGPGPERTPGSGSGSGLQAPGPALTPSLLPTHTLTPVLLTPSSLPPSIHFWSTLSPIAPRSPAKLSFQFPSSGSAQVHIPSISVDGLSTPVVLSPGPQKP
Outline: as §1

GABPA = target: T3, GABPA (Homo sapiens, UniProt Q06546 1-454)
T3 sequence: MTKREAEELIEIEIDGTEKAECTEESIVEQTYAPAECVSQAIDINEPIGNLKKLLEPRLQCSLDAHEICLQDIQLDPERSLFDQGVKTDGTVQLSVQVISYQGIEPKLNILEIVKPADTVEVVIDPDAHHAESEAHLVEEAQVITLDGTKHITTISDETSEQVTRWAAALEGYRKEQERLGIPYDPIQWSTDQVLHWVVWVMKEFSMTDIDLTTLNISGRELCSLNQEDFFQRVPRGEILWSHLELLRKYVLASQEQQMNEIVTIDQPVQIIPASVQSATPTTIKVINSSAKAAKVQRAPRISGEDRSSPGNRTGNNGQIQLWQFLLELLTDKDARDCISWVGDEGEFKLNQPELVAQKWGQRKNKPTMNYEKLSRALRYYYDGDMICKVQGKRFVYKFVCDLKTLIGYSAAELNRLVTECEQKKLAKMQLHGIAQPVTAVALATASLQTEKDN
Outline: as §1

ELF1 = ELF1 (Homo sapiens, UniProt P32519 1-619)
Outline: as §1

EHF = target: T4, EHF (Homo sapiens, UniProt Q9NZC4 1-300)
T4 sequence: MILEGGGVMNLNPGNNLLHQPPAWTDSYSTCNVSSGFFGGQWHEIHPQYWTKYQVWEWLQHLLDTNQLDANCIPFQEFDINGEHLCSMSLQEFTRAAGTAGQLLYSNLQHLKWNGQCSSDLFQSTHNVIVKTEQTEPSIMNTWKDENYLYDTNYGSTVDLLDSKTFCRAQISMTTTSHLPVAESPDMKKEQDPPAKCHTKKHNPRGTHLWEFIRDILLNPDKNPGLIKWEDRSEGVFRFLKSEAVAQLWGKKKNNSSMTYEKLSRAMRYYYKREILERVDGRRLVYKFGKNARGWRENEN
Outline: as §1

SPI1 = SPI1 (Homo sapiens, UniProt P17947 1-270)
Outline: as §1

SPIB = SPIB (Homo sapiens, UniProt Q01892 1-262)
Outline: as §1

FEV = target: T5, FEV (Homo sapiens, UniProt Q99581 1-238)
T5 sequence: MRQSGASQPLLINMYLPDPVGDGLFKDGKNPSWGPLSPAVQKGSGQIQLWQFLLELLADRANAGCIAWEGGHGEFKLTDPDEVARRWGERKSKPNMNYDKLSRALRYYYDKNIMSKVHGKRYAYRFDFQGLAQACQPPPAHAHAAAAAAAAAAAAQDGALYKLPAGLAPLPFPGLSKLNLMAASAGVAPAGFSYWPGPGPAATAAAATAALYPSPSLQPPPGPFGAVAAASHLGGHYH
Outline: as §1

ETV5 = ETV5 (Homo sapiens, UniProt P41161 1-510)
Outline: as §1

ELF4 = ELF4 (Homo sapiens, UniProt Q99607 1-663)
Outline: as §1

ETV2 = target: T6, ETV2 (Homo sapiens, UniProt O00321 1-342)
T6 sequence: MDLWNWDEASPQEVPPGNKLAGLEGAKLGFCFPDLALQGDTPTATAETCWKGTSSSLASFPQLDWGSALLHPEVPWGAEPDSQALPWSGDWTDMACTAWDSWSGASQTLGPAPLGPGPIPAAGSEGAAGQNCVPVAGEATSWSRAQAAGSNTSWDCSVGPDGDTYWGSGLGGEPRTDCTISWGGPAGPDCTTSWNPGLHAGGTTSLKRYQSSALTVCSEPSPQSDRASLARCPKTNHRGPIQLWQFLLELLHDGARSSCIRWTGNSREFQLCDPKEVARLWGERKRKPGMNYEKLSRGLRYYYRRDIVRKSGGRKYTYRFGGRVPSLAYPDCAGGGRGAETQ
Outline: as §1

ERF = target: T7, ERF (Homo sapiens, UniProt P50548 1-548)
T7 sequence: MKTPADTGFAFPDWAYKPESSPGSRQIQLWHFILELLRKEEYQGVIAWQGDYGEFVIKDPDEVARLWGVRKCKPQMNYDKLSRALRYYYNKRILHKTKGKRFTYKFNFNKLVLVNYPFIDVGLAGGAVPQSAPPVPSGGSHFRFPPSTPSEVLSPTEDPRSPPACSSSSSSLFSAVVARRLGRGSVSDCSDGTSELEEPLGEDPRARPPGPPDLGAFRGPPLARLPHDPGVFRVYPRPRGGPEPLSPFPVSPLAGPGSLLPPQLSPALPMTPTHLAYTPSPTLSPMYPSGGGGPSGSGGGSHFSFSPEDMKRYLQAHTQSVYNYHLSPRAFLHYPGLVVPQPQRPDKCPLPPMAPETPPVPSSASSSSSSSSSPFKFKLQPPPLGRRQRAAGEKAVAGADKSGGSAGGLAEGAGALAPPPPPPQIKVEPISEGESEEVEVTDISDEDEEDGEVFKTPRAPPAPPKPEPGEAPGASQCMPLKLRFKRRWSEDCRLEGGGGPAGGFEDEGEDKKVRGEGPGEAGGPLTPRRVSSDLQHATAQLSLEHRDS
Outline: as §1

ETV3 = target: T8, ETV3 (Homo sapiens, UniProt P41162-2 1-143)
T8 sequence: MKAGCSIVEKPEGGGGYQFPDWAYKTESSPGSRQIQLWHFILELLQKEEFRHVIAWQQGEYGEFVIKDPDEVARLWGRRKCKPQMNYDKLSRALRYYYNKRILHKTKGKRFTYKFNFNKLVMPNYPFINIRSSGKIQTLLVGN
Outline: as §1

ETV6 = ETV6 (Homo sapiens, UniProt P41212 1-452)
Outline: as §1

ETV5, sequence (P41161 whole entry): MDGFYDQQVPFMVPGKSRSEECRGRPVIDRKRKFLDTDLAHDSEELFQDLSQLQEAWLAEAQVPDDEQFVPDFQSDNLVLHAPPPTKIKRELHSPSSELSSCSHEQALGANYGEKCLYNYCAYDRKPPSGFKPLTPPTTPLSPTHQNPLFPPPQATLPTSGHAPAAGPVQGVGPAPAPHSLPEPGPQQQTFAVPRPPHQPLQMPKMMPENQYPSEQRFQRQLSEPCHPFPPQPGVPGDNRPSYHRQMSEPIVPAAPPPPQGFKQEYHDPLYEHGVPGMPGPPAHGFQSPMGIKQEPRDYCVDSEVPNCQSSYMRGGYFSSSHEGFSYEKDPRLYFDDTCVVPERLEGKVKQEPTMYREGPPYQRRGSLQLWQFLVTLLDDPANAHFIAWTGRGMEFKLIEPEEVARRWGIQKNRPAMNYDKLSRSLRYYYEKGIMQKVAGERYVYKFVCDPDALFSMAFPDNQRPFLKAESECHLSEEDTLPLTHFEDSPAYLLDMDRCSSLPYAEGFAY
ELF4, sequence (Q99607 whole entry): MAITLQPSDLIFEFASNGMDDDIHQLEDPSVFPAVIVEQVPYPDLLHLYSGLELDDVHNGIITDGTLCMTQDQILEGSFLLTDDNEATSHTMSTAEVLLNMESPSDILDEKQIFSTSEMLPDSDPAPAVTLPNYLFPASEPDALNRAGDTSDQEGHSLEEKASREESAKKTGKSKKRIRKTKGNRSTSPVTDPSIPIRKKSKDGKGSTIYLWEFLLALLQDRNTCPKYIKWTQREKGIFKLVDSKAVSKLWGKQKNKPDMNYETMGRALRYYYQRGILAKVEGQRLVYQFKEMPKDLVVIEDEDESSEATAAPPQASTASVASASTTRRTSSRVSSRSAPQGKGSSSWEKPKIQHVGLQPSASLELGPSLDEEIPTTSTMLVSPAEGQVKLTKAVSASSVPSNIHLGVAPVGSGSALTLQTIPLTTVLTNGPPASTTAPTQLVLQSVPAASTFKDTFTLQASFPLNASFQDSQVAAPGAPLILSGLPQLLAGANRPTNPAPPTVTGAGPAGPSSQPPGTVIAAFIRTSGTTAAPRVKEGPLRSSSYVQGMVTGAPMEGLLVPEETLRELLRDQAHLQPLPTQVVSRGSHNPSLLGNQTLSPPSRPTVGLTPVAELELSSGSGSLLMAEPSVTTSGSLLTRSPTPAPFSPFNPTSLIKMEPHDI
ETV6, sequence (P41212 whole entry): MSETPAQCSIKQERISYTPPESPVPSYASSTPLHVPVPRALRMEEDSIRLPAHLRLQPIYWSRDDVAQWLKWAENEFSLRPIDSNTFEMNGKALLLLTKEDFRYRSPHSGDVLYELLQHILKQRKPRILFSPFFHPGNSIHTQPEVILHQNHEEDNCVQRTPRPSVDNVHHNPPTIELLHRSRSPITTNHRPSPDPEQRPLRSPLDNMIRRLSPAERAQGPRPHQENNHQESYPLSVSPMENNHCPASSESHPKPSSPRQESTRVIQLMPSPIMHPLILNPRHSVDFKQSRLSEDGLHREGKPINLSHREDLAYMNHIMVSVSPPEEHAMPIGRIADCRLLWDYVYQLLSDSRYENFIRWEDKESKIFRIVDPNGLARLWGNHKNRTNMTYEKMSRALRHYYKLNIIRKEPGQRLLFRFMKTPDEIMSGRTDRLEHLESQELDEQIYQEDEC
ELF1, sequence (P32519 whole entry): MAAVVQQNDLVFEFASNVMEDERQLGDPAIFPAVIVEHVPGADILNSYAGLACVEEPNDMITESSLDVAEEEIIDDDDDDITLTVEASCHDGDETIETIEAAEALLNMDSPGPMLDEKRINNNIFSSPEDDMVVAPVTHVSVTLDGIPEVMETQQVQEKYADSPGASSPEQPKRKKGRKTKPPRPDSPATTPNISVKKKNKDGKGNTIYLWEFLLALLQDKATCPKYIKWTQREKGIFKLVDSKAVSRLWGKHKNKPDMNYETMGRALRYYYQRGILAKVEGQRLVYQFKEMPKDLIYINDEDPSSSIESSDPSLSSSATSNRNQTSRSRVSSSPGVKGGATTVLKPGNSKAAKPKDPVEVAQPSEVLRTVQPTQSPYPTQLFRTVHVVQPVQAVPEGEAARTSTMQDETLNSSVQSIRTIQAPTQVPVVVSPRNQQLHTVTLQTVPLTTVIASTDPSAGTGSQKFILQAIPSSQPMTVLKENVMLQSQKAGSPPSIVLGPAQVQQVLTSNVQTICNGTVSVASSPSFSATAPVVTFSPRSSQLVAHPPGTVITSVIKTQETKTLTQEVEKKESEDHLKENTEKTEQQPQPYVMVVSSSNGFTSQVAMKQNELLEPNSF
SPIB, sequence (Q01892 whole entry): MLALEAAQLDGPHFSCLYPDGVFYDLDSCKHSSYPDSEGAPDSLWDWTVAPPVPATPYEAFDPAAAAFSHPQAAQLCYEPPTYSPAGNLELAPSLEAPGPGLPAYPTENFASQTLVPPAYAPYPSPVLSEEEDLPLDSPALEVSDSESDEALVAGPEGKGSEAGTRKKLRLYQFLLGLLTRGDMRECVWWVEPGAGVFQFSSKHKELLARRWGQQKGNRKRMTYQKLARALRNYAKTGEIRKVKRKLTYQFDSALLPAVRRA

ACCAAA
binding signal (FLI1): 1.01 fold enrichment (6-mer frequency, TF over GST control)
binding signal (ELK1): 1.05 fold enrichment (6-mer frequency, TF over GST control)
binding signal (GABPA): 1.01 fold enrichment (6-mer frequency, TF over GST control)
binding signal (ELF1): 1.04 fold enrichment (6-mer frequency, TF over GST control)
binding signal (EHF): 1.07 fold enrichment (6-mer frequency, TF over GST control)
binding signal (SPI1): 1.06 fold enrichment (6-mer frequency, TF over GST control)
binding signal (SPIB): 1.03 fold enrichment (6-mer frequency, TF over GST control)
binding signal (FEV): 1.07 fold enrichment (6-mer frequency, TF over GST control)
binding signal (ETV5): 1.03 fold enrichment (6-mer frequency, TF over GST control)
binding signal (ELF4): 1.1 fold enrichment (6-mer frequency, TF over GST control)
binding signal (ETV2): 1.14 fold enrichment (6-mer frequency, TF over GST control)
binding signal (ERF): 1.03 fold enrichment (6-mer frequency, TF over GST control)
binding signal (ETV3): 1.02 fold enrichment (6-mer frequency, TF over GST control)
binding signal (ETV6): 1.03 fold enrichment (6-mer frequency, TF over GST control)
